The results in this text go back to PubChem BioAssay (NCI).

SMILES strings stand for the structures. The panel holds about 83,000 compounds, 20% with a hit somewhere; the sample as a whole holds those more often.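 A percent growth of 40 corresponds to 60% growth inhibition; 0 means no net growth; -100 means all cells died. Active threshold: below 10.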 A number with no mark means an inactive call. The source made the active and inactive calls.

This experiment has as its system HL-60(TB) leukemia. Briefly: NCI-60 one-dose screen, 48 h (100 = growth as untreated, 0 = no growth, -100 = all killed). Conditions: 10 µM unless noted.
For `COc1ccc(C(O)c2cc3c(N)c(C(=O)Nc4ccc(Br)cc4)sc3nc2C)cc1` (stereo not given), the growth is -41.5% (active).
With `COc1cc(C(=O)/C=C/c2c(-c3ccc(F)cc3)nc3sccn23)cc(OC)c1OC`, the growth is 32%.
With `COc1ccc2[nH]cc(/C=C3/C(=O)Nc4ccc(F)cc43)c2c1`, the growth is 96.6%.
With `COC(=O)/C=C1\SC(=Nc2cccc(OC)c2)N(CCc2c[nH]c3ccccc23)C1=O` the figure was 22.2%; with `Cc1nc(Nc2ccc(S(=O)(=O)Nc3cc(C)on3)cc2)c2ccccc2n1`, 101%.
Regarding `N#CC1=C(N)Oc2c(c(=O)[nH]c3ccc(Cl)cc23)C12C(=O)c1ccccc1C2=O`, the growth is 99.8%.
As for `CCOC(=O)CC1CSC(N/N=C/c2ccc(-n3cccn3)cc2)=N1` (stereo not given), the growth is 94%.
`CCCCNC(=O)NS(=O)(=O)c1ccc(N2N=C(c3cc(C)ccc3C)CC2c2cc(OC)c(OC)c(OC)c2)cc1` (stereo not given): the growth is -16.1% (active).
On to `Cc1cc(Nc2cccc(F)c2)nc(NCc2ccccc2)n1`, for which the growth is 24.1%.
Turning to `c1ccc2c(Cc3csc4ccccc34)csc2c1`, the growth was 72%.
Regarding `CCCCCCCCO`, the growth was 93.8%.
On to `O=S(=O)(c1ccccc1)N1CCCc2ccccc21`, for which the growth was 103%.
Consider `CCCCS(=O)(=O)Oc1ccc(-c2nc(C)c(C(=O)OCC)s2)cc1C=O`, for which the growth is 37.7%.
Regarding `C[C@]12C[C@@H](c3ccoc3)OC(=O)[C@@H]1CC[C@]1(C)[C@@H]2CC[C@@H](O)[C@]1(C)O`, the growth is 9.31% (active).
With `COc1ccc(N2CCN(C(=O)c3sc4nc(C)c(Br)c(C)c4c3N)CC2)cc1` the figure was 95.7%.
